Experimental data reported in PubChem BioAssay AID1053119 (Broad Institute, 2014).
Measured potencies and affinities stand elsewhere. Records with an inconclusive call do not appear. The source made the active and inactive calls.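 The calls were made as follows: active = signal loss from cell killing with fitted potency at or below twice the top valid dose; inconclusive = flat drop of 30 to 70%, or unreliable curve fit; inactive = opposite direction, flat within 30%, or weaker potency.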

Assay: viability loss in A549 lung cancer cells – cell-based, cherry-picks, 26 µM top dose, cytotoxicity control, dose response (AID 1053119)
Conditions: CellTiter-Glo ATP luminescence, 72 h; series mostly up to 26 µM

SMILES	outcome
O=C(Nc1ccccc1F)N1C[C@@H]2[C@H](c3ccccc31)[C@H](CO)N2C(=O)C1CC1	inactive
CO[C@H]1CN(C)C(=O)c2cc(NC(=O)Nc3ccc(Cl)c(Cl)c3)ccc2OC[C@@H](C)NC[C@H]1C	inactive
C[C@@H]1CN([C@@H](C)CO)C(=O)c2cc(-c3ccccc3)cnc2O[C@H]1CN(C)C(=O)c1cccc(F)c1	inactive
C=CCC[C@H](Cc1ccc(F)cc1)C(=O)OC[C@H](Cc1c[nH]c2ccccc12)NC(=O)[C@@H](CC=C)CC(=O)N[C@@H](CO)Cc1ccccc1	inactive
COCC(=O)Nc1ccc2c(c1)C(=O)N(C)[C@@H]1CC[C@H](CC(=O)NCc3ccccc3Cl)O[C@@H]1CO2	inactive
Nc1nc(-c2cc3c(cc2Cl)OCCO3)cs1	inactive
COc1ccc(-c2oc3ncnc(NCCCN4CCOCC4)c3c2-c2ccc(OC)cc2)cc1	inactive
NC(=O)C1=C[C@H](c2coc3ccccc3c2=O)C[C@H](OCCCCO)O1	inactive
C[C@H](CO)N1C[C@H](C)[C@H](CN(C)C(=O)c2cccc(F)c2)Oc2ncc(-c3ccccc3)cc2C1=O	inactive
O=S(=O)(c1ccccc1F)N1CC[C@H]2[C@H](CO)Nc3ccc(-c4cccc(F)c4)cc3[C@H]21	inactive
C[C@@H]1CN([C@H](C)CO)C(=O)c2cc(-c3ccccc3)cnc2O[C@@H]1CN(C)C(=O)c1cccc(F)c1	inactive
C[C@H](CO)N1C[C@H](C)[C@@H](CN(C)Cc2ccc(-c3ccccc3)cc2)Oc2ccc(NC(=O)CCCN(C)C)cc2C1=O	inactive
COc1ccc(C)cc1N(CC(=O)Nc1cccc(N(C)S(C)(=O)=O)c1)S(C)(=O)=O	inactive
O=S(=O)(c1ccccc1F)N1CC[C@@H]2[C@H]1c1cc(-c3cccc(F)c3)ccc1N[C@@H]2CO	inactive
Fc1cnc(N2CCN(c3ccccc3)CC2)nc1N1CCN(c2ccccc2)CC1	inactive
CCOC(=O)c1nnn(-c2ccc(OC)cc2)c1N	inactive
CO[C@H]1CN(C)C(=O)c2cc(NC(=O)Nc3cc(Cl)cc(Cl)c3)ccc2OC[C@H](C)NC[C@@H]1C	inactive
Cc1cc(C)c(S(=O)(=O)Nn2cnnc2)c(C)c1	inactive
C[C@@H]1CN([C@@H](C)CO)C(=O)c2cc(NC(=O)C3CCCCC3)ccc2O[C@@H]1CN(C)Cc1ccc(-c2ccccc2)cc1	inactive

SMILES	outcome
C[C@@H]1CN([C@H](C)CO)C(=O)c2cc(NC(=O)CCCN(C)C)ccc2O[C@H]1CN(C)Cc1ccc(-c2ccccc2)cc1	inactive
CC(C)NC(=O)N(C)C[C@H]1Oc2ccc(NC(=O)CCN3CCOCC3)cc2C(=O)N([C@H](C)CO)C[C@@H]1C	inactive
COc1ccc(CCNC(=O)C2CCN(Cc3nc(-c4ccccc4F)oc3C)CC2)cc1OC	inactive
CC1(C)Cc2c(C#N)c(SCC(=O)c3ccccc3)nc(N3CCOCC3)c2CS1	inactive
C[C@H](CO)N1C[C@H](C)[C@H](CN(C)C)Oc2cc(C#C[C@@H](C)O)ccc2S1(=O)=O	inactive
CC(NC(=O)CSc1ccc(S(=O)(=O)N2CCOCC2)cn1)c1ccc(Cl)cc1Cl (configuration not stated)	inactive
C[C@H]1CN([C@@H](C)CO)C(=O)c2cc(NC(=O)CCCN(C)C)ccc2O[C@H]1CN(C)Cc1ccc(-c2ccccc2)cc1	inactive
C[C@H](CO)N1C[C@H](C)[C@@H](CN(C)Cc2ccccc2)Oc2ncc(-c3ccccc3)cc2C1=O	inactive
O=C(Nc1nc(-c2ccncc2)cs1)C1COc2ccccc2O1 (configuration not stated)	inactive
C[C@H](O)C#Cc1ccc2c(c1)O[C@@H](CN(C)C)[C@H](C)CN([C@@H](C)CO)S2(=O)=O	inactive
C[C@H]1CN([C@@H](C)CO)C(=O)c2cc(NC(=O)C3CCCCC3)ccc2O[C@H]1CN(C)Cc1ccc(-c2ccccc2)cc1	inactive
CN(C)C(=O)c1ccc(-c2ccc3c(c2)[C@@H]2[C@@H](CCN2C(=O)c2ccc(F)cc2)[C@@H](CO)N3C)cc1	inactive
CN1c2ccc(-c3ccccc3)cc2[C@@H]2[C@@H](CCN2C(=O)CN2CCOCC2)[C@H]1CO	inactive
COCC(C)n1c(SCc2nc(N)nc(Nc3ccccc3C)n2)nc2ccccc2c1=O (configuration not stated)	inactive
CCOC(=O)c1cnc(SCc2nc(N)nc(Nc3ccc(OC)cc3)n2)nc1N	inactive
C[C@H](O)C#Cc1ccc2c(c1)O[C@H](CN(C)C)[C@@H](C)CN([C@H](C)CO)S2(=O)=O	inactive
CO[C@@H]1CN(C)C(=O)c2cc(NC(=O)Nc3ccc(Cl)c(Cl)c3)ccc2OC[C@H](C)NC[C@@H]1C	inactive
Cc1ccc(Nc2nnc(SCc3ccccc3)s2)cc1	inactive
